ER stress surv: protection against thapsigargin ER stress killing – CSM14.1 cells, ATP luminescence, primary screen; CSM14.1 thapsigargin ER stress survival; relative survival (cellular ATP), % at 15 µg/mL (by protocol); 48,000 tested, 0.33% active; AID 1010, 2008;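 active = survival measured by cellular ATP above 50% at 15 µg/ml in the first screen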;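 note: cell death triggered by about 15 µM thapsigargin; ATP read 24 h after thapsigargin was added; plate controls were thapsigargin with DMSO for no effect and DMSO without thapsigargin for full effect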
Numbers without * were called inactive. This is one part of a sample in which hits are shown more often than they occur.

SMILES	ER stress surv
CCC(C)NCC(=O)NCCNc1ccc([N+](=O)[O-])cc1Cl (configuration not stated)	-4
COc1ccc(C(=O)N/C(=C\c2ccc(Cl)cc2)C(=O)NCC2CCCO2)cc1 (configuration not stated)	0
COc1ccc(C(=O)N/C(=C\c2ccccc2)C(=O)NCCCN(C)C)cc1	-1
O=C(Nc1ccc(S(=O)(=O)N2CCCCC2)cc1)c1ccc(Cl)cc1	10
COc1ccc(C2CC(=O)C3=C(C2)Nc2ccccc2NC3c2ccncc2)cc1OC (configuration not stated)	6
O=C(Nc1cccc2ccccc12)C1OC2OC3(CCCCC3)OC2C2OC3(CCCCC3)OC12 (configuration not stated)	115*
COc1cccc(CNc2ccc3c(c2)ncn3-c2ccccc2)c1OC	89*
O=C(/C=C/c1ccc([N+](=O)[O-])o1)c1ccc(Br)cc1	4
CN(C)CCN(Cc1ccccc1)c1ccnc(N(C)C)c1C#N	-4
COc1ccc(C2CC(=O)C3=C(C2)Nc2ccccc2NC3c2ccc(F)cc2)cc1OC (configuration not stated)	13
COc1ccc(Cl)cc1C(=O)N1CCOCC1	0
CC(C)COc1ccc(C(=O)N/C(=C/c2ccccc2)C(=O)NCC(=O)OCc2ccccc2)cc1	80*
COc1cccc(-n2c(/C=C/c3c(C)[nH]c4ccccc34)nc3ccccc3c2=O)c1	1
Cc1ccc(-c2nnc(NC(=O)Nc3cccc(Cl)c3)s2)cc1C	3
COc1ccc(/C=N/OCC(=O)N2CCN(C(c3ccccc3)c3ccccc3)CC2)cc1OC	116*
CC1CCN(c2cc(N3CCN(C(=O)c4ccc(F)cc4)CC3)c([N+](=O)[O-])cc2F)CC1	-3
CCOc1ccc(Nc2nc(-c3ccccn3)cs2)cc1	1
COc1ccc(N2C(=O)S/C(=C\c3ccc(O)c(OC)c3)C2=O)cc1	9
O=C1C=C(c2ccccc2)CC(c2ccccc2)C1n1nnc2ccccc21 (configuration not stated)	95*
CCOc1ccc(C2Nc3ccccc3NC3=C2C(=O)CC(c2ccc(OC)cc2)C3)cc1OC (configuration not stated)	5
COc1ccc(C2CC(=O)C3=C(C2)Nc2ccccc2NC3c2ccc([N+](=O)[O-])cc2)cc1OC (configuration not stated)	-2
O=C(Nc1ccc(O)cc1)c1ccc2c(c1)C(=O)N(c1ccccc1-c1ccccc1)C2=O	10
COc1ccc(C2CC(=O)C3=C(C2)Nc2ccccc2NC3c2ccccc2C)cc1OC (configuration not stated)	11
COc1ccc(C2CC(=O)C3=C(C2)Nc2ccccc2NC3c2cc(C)ccc2C)cc1 (configuration not stated)	116*
Cc1cccc(NC(=O)c2ccc([N+](=O)[O-])cc2)c1	4
SMILES	ER stress surv
COc1ccc(C2CC(=O)C3=C(C2)Nc2ccccc2NC3c2ccc(O)cc2)cc1 (configuration not stated)	2
CCOC(=O)NC(NC(=S)Nc1ccccc1I)C(Cl)(Cl)Cl (configuration not stated)	-3
Cc1ccc2c(Cl)c(C(=O)Nc3cccc(C(F)(F)F)c3)sc2c1	5
Cc1ccc(C2(c3ccc(C)cc3)CC2C(=O)Nc2cccnc2)cc1 (configuration not stated)	78*
COc1ccc(N2C(=O)c3ccc(OC)c(OC)c3C2=O)cc1	5
COc1ccc(C2CC(=O)C3=C(C2)Nc2ccccc2NC3c2c(F)cccc2F)cc1 (configuration not stated)	5
Cc1cccc(C(=O)O/N=C(\N)c2cccnc2)c1	-5
O=C(CC(=S)c1cccs1)c1ccncc1	61*
CC(C)(C)c1ccc(C(=O)N/C(=C/c2ccc(Br)cc2)C(=O)NN)cc1	-3
CC1=NN(C(=O)COc2ccccc2)C(O)(C(F)(F)F)C1 (configuration not stated)	3
O=C(c1ccc([N+](=O)[O-])cc1)N1CCN(Cc2cccc(Oc3ccccc3)c2)CC1	69*
Cc1ccc(S(=O)(=O)N2CCN(S(C)(=O)=O)C2C(C)C)cc1 (configuration not stated)	8
O=C(O)/C=C/C(=O)Nc1ccc(-c2ccc(NC(=O)/C=C/C(=O)O)cc2)cc1	-3
